{
  "source": "the supplement of paper PMC8975748",
  "note": "Where a name gives a salt, the structure may show the parent alone.",
  "data": [
    {"test_system": "Saccharomyces cerevisiae BY4741 SeMeCo community", "test": "z-score of subpopulation abundance vs DMSO median, subpopulation auxotrophic for HUM; higher = larger share of this subpopulation than in DMSO controls", "details": "10 µM; 24 h; SM minimal medium; subpopulation (auxotrophy): HUM", "protocol": "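Fluorescent four-plasmid SeMeCo (self-establishing metabolically cooperating S. cerevisiae BY4741 community; plasmids pH-mRuby2, pL-mWasabi, pU-eCFP, pM-TagRFP657) was grown 24 h in minimal SM medium with each Selleck FDA-approved drug at 10 µM in 384-well plates. Cells were fixed and imaged by high-content confocal microscopy. For each auxotrophic subpopulation (and the prototroph), a z-score gives the deviation from the DMSO vehicle-control population median.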", "values": [
      {"smiles": "O=C(O[C@H]1C[N+]2(CCCOc3ccccc3)CCC1CC2)C(O)(c1cccs1)c1cccs1", "note": "[Aclidinium Bromide]", "z-score of subpopulation abundance": 0.22},
      {"smiles": "CCN(C)C(=O)Oc1cccc([C@H](C)N(C)C)c1", "note": "[Rivastigmine]", "z-score of subpopulation abundance": 0.66},
      {"smiles": "C=CC[C@]1(O)CC[C@H]2[C@@H]3CCC4=CC(=O)CCC4=C3C=C[C@@]21C", "note": "[Altrenogest]", "z-score of subpopulation abundance": -0.44},
      {"smiles": "O=[N+]([O-])C(Br)(CO)CO", "note": "[Bronopol]", "z-score of subpopulation abundance": -0.53},
      {"smiles": "CN1[C@@H]2CC[C@H]1C[C@@H](OC(=O)[C@H](CO)c1ccccc1)C2", "note": "[Hyoscyamine]", "z-score of subpopulation abundance": -0.99},
      {"smiles": "O=c1cccc2n1C[C@@H]1CNC[C@H]2C1", "note": "[Cytisine]", "z-score of subpopulation abundance": -0.61},
      {"smiles": "CC(=O)O[C@H]1C[C@@H]2CC[C@@H]3[C@H](CC[C@@]4(C)[C@H]3C[C@H]([N+]3(C)CCCCC3)[C@@H]4OC(C)=O)[C@@]2(C)C[C@@H]1[N+]1(C)CCCCC1", "note": "[Pancuronium dibromide]", "z-score of subpopulation abundance": -0.72},
      {"smiles": "CCN(CC)CCOC(=O)C(O)(c1ccccc1)c1ccccc1", "note": "[Benactyzine hydrochloride]", "z-score of subpopulation abundance": 0.98},
      {"smiles": "CC(NC(C)(C)C)C(=O)c1cccc(Cl)c1", "note": "(centres undefined) [Amfebutamone (Bupropion) HCl]", "z-score of subpopulation abundance": -0.74},
      {"smiles": "CC(C)(O)C(Cl)(Cl)Cl", "note": "[Chlorobutanol]", "z-score of subpopulation abundance": -0.45},
      {"smiles": "COC(=O)C1=CCCN(C)C1", "note": "[Arecoline HBr]", "z-score of subpopulation abundance": -0.03},
      {"smiles": "C=C[C@H]1CN2CC[C@H]1C[C@H]2[C@H](O)c1ccnc2ccccc12", "note": "[Cinchonidine]", "z-score of subpopulation abundance": 0.48},
      {"smiles": "CN[C@@H]1[C@@H](O)[C@@H](O[C@@H]2[C@@H](O)[C@H](O[C@H]3O[C@H]([C@@H](C)O)[C@@H](O)[C@H](O)[C@H]3N)[C@@H](N)C[C@H]2N)OC[C@]1(C)O", "note": "[Geneticin (G418 Sulfate)]", "z-score of subpopulation abundance": -0.88},
      {"smiles": "Oc1cc(Cl)ccc1Oc1ccc(Cl)cc1Cl", "note": "[Triclosan]", "z-score of subpopulation abundance": -1.9},
      {"smiles": "COc1ccc2c(c1)[C@]13CCCC[C@@H]1[C@H](C2)N(C)CC3", "note": "[Dextromethorphan hydrobromide hydrate]", "z-score of subpopulation abundance": 0.2},
      {"smiles": "CN[C@@H]1[C@@H](O)[C@@H](O[C@@H]2[C@@H](O)[C@H](O[C@H]3O[C@H](CN)CC[C@H]3N)[C@@H](N)C[C@H]2N)OC[C@]1(C)O.CN[C@@H]1[C@@H](O)[C@@H](O[C@@H]2[C@@H](O)[C@H](O[C@H]3O[C@H]([C@@H](C)N)CC[C@H]3N)[C@@H](N)C[C@H]2N)OC[C@]1(C)O.CN[C@@H]1[C@@H](O)[C@@H](O[C@@H]2[C@@H](O)[C@H](O[C@H]3O[C@H]([C@@H](C)NC)CC[C@H]3N)[C@@H](N)C[C@H]2N)OC[C@]1(C)O", "note": "[Gentamicin Sulfate]", "z-score of subpopulation abundance": -0.69},
      {"smiles": "CCN(C)C(=O)Oc1cccc([C@H](C)N(C)C)c1", "note": "[Rivastigmine Tartrate]", "z-score of subpopulation abundance": -0.85},
      {"smiles": "C[N+](C)(C)CCCCCCCCCC[N+](C)(C)C", "note": "[Decamethonium Bromide]", "z-score of subpopulation abundance": 0.18},
      {"smiles": "NC(=O)CN1CCCC1=O", "note": "[Piracetam]", "z-score of subpopulation abundance": 1.72},
      {"smiles": "CN1c2ccccc2C(NCCCCCCC(=O)O)c2ccc(Cl)cc2S1(=O)=O", "note": "(centres undefined) [Tianeptine sodium]", "z-score of subpopulation abundance": -0.16},
      {"smiles": "CN(C)[C@@H]1C(=O)C(C(N)=O)=C(O)[C@@]2(O)C(=O)C3=C(O)c4c(O)cccc4[C@@](C)(O)[C@H]3[C@H](O)[C@@H]12", "note": "[Oxytetracycline (Terramycin)]", "z-score of subpopulation abundance": -0.11},
      {"smiles": "CCOC(=O)Nc1ccc(NCc2ccc(F)cc2)cc1N", "note": "[Retigabine 2HCl]", "z-score of subpopulation abundance": 0.72},
      {"smiles": "CN1[C@@H]2C[C@@H](OC(=O)[C@H](CO)c3ccccc3)C[C@H]1[C@@H]1O[C@@H]12", "note": "[Scopolamine HBr]", "z-score of subpopulation abundance": -0.97},
      {"smiles": "N#Cc1nn(-c2c(Cl)cc(C(F)(F)F)cc2Cl)c(N)c1[S+]([O-])C(F)(F)F", "note": "(centres undefined) [Fipronil]", "z-score of subpopulation abundance": -0.76},
      {"smiles": "CC[N+](C)(CC)CCOC(=O)C(O)(c1ccccc1)c1ccccc1", "note": "[Methylbenactyzine Bromide]", "z-score of subpopulation abundance": -0.8},
      {"smiles": "CCN1CC2(OC(=O)c3ccccc3NC(C)=O)CCC(OC)C34C1C(CC23)C1(O)CC(OC)C2CC4C1(O)C2OC", "note": "(centres undefined) [Lappaconitine]", "z-score of subpopulation abundance": 0.34},
      {"smiles": "COc1ccc(C=O)cc1", "note": "[p-Anisaldehyde]", "z-score of subpopulation abundance": -0.95},
      {"smiles": "O=C(O[C@H]1C[C@H]2CC[C@@H](C1)[N+]21CCCC1)C(O)(c1ccccc1)c1ccccc1", "note": "[Trospium chloride]", "z-score of subpopulation abundance": -0.32},
      {"smiles": "Cc1cc(O)ccc1Cl", "note": "[Chlorocresol]", "z-score of subpopulation abundance": -0.26},
      {"smiles": "N[C@@H]1C[C@H]1c1ccccc1", "note": "[Tranylcypromine (2-PCPA) HCl]", "z-score of subpopulation abundance": -0.57},
      {"smiles": "CC[C@@]1(O)C(=O)OCc2c1cc1n(c2=O)Cc2cc3ccccc3nc2-1", "note": "[Camptothecin]", "z-score of subpopulation abundance": -0.54},
      {"smiles": "CN1[C@@H]2CC[C@H]1C[C@@H](OC(=O)C(CO)c1ccccc1)C2", "note": "(some centres undefined) [Atropine sulfate monohydrate]", "z-score of subpopulation abundance": -0.27},
      {"smiles": "CNC1CC(N)C(O)C(OC2OC(CO)C(O)C3OC4(OC(C(N)CO)C(O)C(O)C4O)OC23)C1O", "note": "(centres undefined) [Hygromycin B]", "z-score of subpopulation abundance": -0.41},
      {"smiles": "Nc1ccncc1", "note": "[4-Aminopyridine]", "z-score of subpopulation abundance": -0.37}
    ]}
  ]
}
